# In article PMC5540273 (PLoS ONE, 2017):
# Test system: EGFR
# Conditions: concentration: 1 μM, replicates: in singlicate; n = 1
# 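Note: KINOMEscan kinase panel screen.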
row,SMILES,%Inh [%]
1,COc1cc2c(cc1OC[C@@H](O)CO)ncc1c3ccc(C#N)cc3[nH]c21,0
2,COc1ccc(Nc2ncc(C#N)c(Nc3ccccc3C(N)=O)n2)cc1N1CCN(C)CC1.Cl [GSK1558669],92.7
3,Cc1cccc(-c2nc(-c3ccc(S(C)(=O)=O)cc3)sc2-c2ccncc2)c1,0
4,COc1cc(Nc2nccc(N3CCC(NC(=O)c4cccc(NC(C)=O)c4)C3)n2)cc(OC)c1OC (centres unmarked) [GSK1379754],0
5,Cc1ccc(NC(=O)c2ccnc(N3CCN(C)CC3)c2)cc1-c1ccc(C(=O)NCC2CC2)cc1 [GW775604],0
6,CSc1ccc(-c2cc3ncnc(SCC(=O)O)c3s2)cc1,27
7,c1ccc(-c2cc(-c3c[nH]nc3-c3ccccn3)ccn2)cc1 [GW576604],17
8,O=C(Nc1n[nH]c2cc(-c3cccc(F)c3)ccc12)C1CC1 [SB-735464],0
9,Cc1c(Cn2c(C)nn3c(=O)cc(N4CCOC(C)C4)nc23)cccc1C(F)(F)F (centres unmarked) [GSK2344444],34
10,Cc1nnc(-c2ccc3ncc(-c4ccc(S(C)=O)cc4)n3c2)o1 (centres unmarked),9
11,CN(C(=O)c1ccc(-c2cc(-c3c[nH]nc3-c3ccccn3)ccn2)cc1)C1CCOCC1 [GW810083],0
12,Fc1ccc(-c2ncn(CCCN3CCOCC3)c2-c2ccccn2)cc1 [SB-211742],12
13,COc1cc2c(cc1OCCN1CCN(C)CC1)ncc1c3ccc(C#N)cc3[nH]c21,0
14,O=C(c1ccc(-c2cc(-c3c[nH]nc3-c3ccccn3)ccn2)cc1)N1CCOCC1 [GW812171],4
15,CC(=O)Nc1ccc(COc2ccc(Nc3ccnc4cc(-c5ccccn5)ccc34)cc2)cc1.Cl [GW440148],23
16,O=C(NOCC1CC1)c1ccc(F)c(F)c1Nc1ccc(I)cc1Cl,0
17,COc1ccc(Nc2nccc(N3CCC(NC(=O)Nc4cc(C)ccc4C)C3)n2)cc1 (centres unmarked) [GSK1379741],33
18,Cc1ccc(C(=O)NCC(N)=O)cc1-n1c(C)cc(OCc2ccc(F)cc2F)c(Br)c1=O,11

row,SMILES,%Inh [%]
1,Cl.Nc1ncnc2occ(-c3ccc(NC(=O)Nc4cc(C(F)(F)F)ccc4F)cc3)c12 [SB-707548],30
2,Nc1nc(-c2ccc3c(N)n[nH]c3c2)cc(N2CCCC2)n1 [GSK2227430],2
3,CN(C1=C(c2ccccc2)C(=O)NC1=O)c1ccccc1 [SB-334860],27
4,CN1c2ccc(CNc3ccc(F)cc3)cc2-c2c(cnn2C)S1(=O)=O,0
5,COc1ccc(S(=O)(=O)NC2CCN(c3cc(C)nc(Nc4cccc(C#N)c4)n3)CC2)cc1.O=C(O)C(F)(F)F [GSK1653539],18
6,O=c1cc(N2CCOCC2)nc2n(Cc3cccc(Cl)c3Cl)c(C3CC3)nn12 [GSK2358994],0
7,N#Cc1ccc(-c2cc(-c3c[nH]nc3-c3ccccn3)ccn2)cc1 [GW693028],0
8,O=C(Nc1cccc(-c2nn3ncccc3c2-c2ccnc(Nc3cccc(C(F)(F)F)c3)n2)c1)c1c(F)cccc1F [GSK299495],99.1
9,CCc1ccnc(/C=C/c2n[nH]c3cc(Sc4ccccc4C(=O)NC)ccc23)c1,0
10,Nc1nccc(-c2c(-c3ccc(F)cc3)ncn2C2CCN(CC(F)(F)F)CC2)n1 [SB-236560],29
11,Cc1cn2c(=O)cc(N3CCOCC3)nc2n1Cc1cccc(Cl)c1Cl [GSK2334006],45
12,COc1ccc(COc2cc(-n3cnc4ccccc43)sc2C(N)=O)cc1 [GSK1024304],4
13,Fc1ccc(-c2ncn(CCCN3CCOCC3)c2-c2cccnc2)cc1 [SB-211743],0
14,CN1c2ccc(NCc3ccc(F)cc3)cc2-c2c(cnn2C)S1(=O)=O,0
15,O=C(NCCNc1ccnc(Nc2ccc(F)cc2)n1)c1cc2ccccc2s1 [GSK1379874],23
16,Cc1cccc(-c2nc(Nc3ccc4ncsc4c3)c3ccccc3n2)n1 [GW867588],2
17,NCC(NC(=O)c1cc(-c2cn[nH]c2)c(-c2ccnc3[nH]ccc23)s1)c1ccccc1.O=C(O)C(F)(F)F.O=C(O)C(F)(F)F (centres unmarked) [GSK1325775],4
